Results reported in PubChem BioAssay AID651718 (The Scripps Research Institute Molecular Screening Center, 2012).
In all, about 360,000 compounds went through this assay and about 2,700 (0.75%) were called active. This is one part of a sample in which actives are shown more often than they occur. Unmarked numbers belong to inactive results. Cut-off read from the data, not from the text of the source: active = inhibition above about 4.5%; inactive = the rest.

Tested on: Methionine sulfoxide reductase A (Bos taurus)
Experiment: inhibition of methionine sulfoxide reductase A – biochemical, absorbance, bovine, HTS, primary screen (AID 651718);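 note: 0% = vehicle wells with enzyme and 100% = reference inhibitor wells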
Details: purified bovine MsrA, absorbance read-out; at 15.5 µM; hits give high values

SMILES	inhibition
Nc1ncnc2c1ncn2C1OC(CO)CC1O (stereo not given)	1.51%
CCOC(=O)N1CCN(C(=O)C[C@H]2C[C@@]3(C(=O)OC)C(=C[C@H](C4CCCC4)O[C@@H]3C)N(Cc3ccccc3)C2=O)CC1	-0.08%
CCc1ccc(C2=CC(=O)CC(C)(C)C2=O)cc1	0.09%
O=C1CN(C(=O)COc2c(Cl)cccc2Cl)c2ccccc2N1	-0.91%
CS(=O)(=O)c1ccc2nc(NC(=O)c3ccc(Cl)nc3)sc2c1	4.77% (active)
COc1cccc(/C(C)=N/Nc2ncc(Cl)cc2Cl)c1	5.21% (active)
C=CCNC(=S)N/N=C/c1ccc(C)s1	4.91% (active)
Cc1c(C(=O)NNC(=O)c2ccncc2)oc2ccccc12	0.46%
CC(C)OCCCNC(=O)CNC(=O)c1cccs1	0.37%
CCCCN1C(=O)C(CC(=O)NCc2cccs2)CC(C(=O)N2CCOCC2)=C1C (stereo not given)	0.14%
O=C(CCC(=O)N/N=C/c1ccc(Br)o1)N/N=C/c1ccc(Br)o1	1%
C(=N/Nc1cc(N2CCOCC2)nc(N2CCOCC2)n1)/c1ccccc1	5.01% (active)
CCOc1ccc(/C=C(/C#N)c2nnc(N3CCOCC3)n2-c2ccccc2)cc1OC	6.28% (active)
COc1cc(Nc2nc3ccc(Cl)cc3n3cnnc23)cc(OC)c1OC	-1.86%
COc1ccc(/C=N/n2nnnc2N)cc1OC	4.82% (active)
CCCOc1ccc(/C(O)=C2/C(=O)C(=O)N(CCN(C)C)C2c2ccc(OC)c(OC)c2)cc1 (stereo not given)	1.66%
COc1cccc(-c2cc(CNC(=O)[C@@H](Cc3ccccc3)NC(=O)[C@H]3O[C@@H](n4cnc(C(N)=O)n4)[C@H](O)[C@@H]3O)no2)c1	-0.49%
O=S1(=O)c2ccc(Br)cc2-n2nncc2CN1Cc1cccc(Cl)c1	0.62%
CC(C)(C)c1ccc(S(=O)(=O)NCC2CCN(C(=O)C(=O)c3cc4ccccc4o3)CC2)cc1	1.27%
Cc1c(C=O)c2ccccc2n1CC(=O)O	2.23%

SMILES	inhibition
CC(=O)Nc1cccc(OCC(=O)/C=C2\N(C)c3ccccc3C2(C)C)c1	3.18%
COc1ccc(/C=C/C(=O)Nc2cccnc2)cc1OC	5.32% (active)
NCCCCCC(=O)N/N=C/c1ccc2nccnc2c1	4.64% (active)
CC(C)(C)n1nc(C2CC2)c(Br)c1NC(=O)c1ccccc1F	-0.05%
COC(=O)C(C(=O)OC)c1ccccc1NS(=O)(=O)c1cccc2ccccc12	-0.65%
Cc1ccc(S(=O)(=O)N(C)c2ccc(OCC(=O)OCc3ccc(C#N)cc3)cc2)cc1	7.12% (active)
CC1(C)N=C(c2ccccn2)C(C)(C)N1O	0.21%
Cc1ccc(S(=O)(=O)Nc2nc(C)cc(N/N=C/c3ccc(O)cc3)n2)cc1	9.28% (active)
Cn1ccs/c1=N\S(=O)(=O)c1ccc(C(C)(C)C)cc1	-0.4%
COC(=O)C1=C(C)N(Cc2ccc(C(F)(F)F)cc2)C(=NCc2ccccc2)NC1c1ccccc1C(F)(F)F (stereo not given)	2.37%
CCc1nnc(NS(=O)(=O)c2ccc(NC(=O)c3cccc(OC(F)(F)C(F)F)c3)cc2)s1	-0.35%
COc1ccccc1CC1(C)C(=O)Nc2ccc(OC(F)(F)F)cc21 (stereo not given)	-0.13%
NS(=O)(=O)c1ccc2nc(NC(=O)CS(=O)(=O)c3ccc(F)cc3)sc2c1	0.94%
COc1ccccc1-c1n[nH]c2c1[C@H](C)CC[C@H]2C(C)C	12.6% (active)
O=C(NCc1ccccc1)[C@H]1CCCN1C(=O)[C@H]1CCCN1C(=O)c1cc(F)cc(F)c1	0.16%
Cn1c(=O)c2c(nc(N/N=C/c3cccs3)n2Cc2ccc(Br)cc2)n(C)c1=O	-0.37%
CCOc1cc(/C=C2\SC(N3CCCCC3)=NC2=O)ccc1O	4.93% (active)
CCCCCCc1cc2cc(-c3nnc(-c4cccc(OC)c4)o3)c(=O)oc2cc1O	-0.59%
COC(=O)[C@]12C[C@H](CC(=O)NCc3cccc(C(F)(F)F)c3)C(=O)N(Cc3ccc4c(c3)OCO4)C1=C[C@H](COCc1ccccc1)O[C@@H]2C	0.87%
COc1cccc(C2/C(=C(/O)c3ccc(F)cc3)C(=O)C(=O)N2CCN(C)C)c1 (stereo not given)	2.59%

SMILES	inhibition
COC(=O)[C@]12C[C@H](CC(=O)NCc3ccccc3)C(=O)N(CCC3=CCCCC3)C1=C[C@H](C(C)(C)C)O[C@@H]2C	0.95%
Cc1cc(C)c(S(=O)(=O)NCC(c2ccc3c(c2)OCO3)N2CCOCC2)c(C)c1 (stereo not given)	-0.85%
CC(=O)Nc1ccc2c3c(ccc([N+](=O)[O-])c13)CC2	0.76%
CCc1nc2ccc(C(=O)N3CCN(c4cccc(Cl)c4)CC3)cc2nc1CC	0.35%
Nc1nc2c(ncn2[C@@H]2O[C@H](C(=O)N[C@@H](Cc3ccccc3)C(=O)NCc3ccccc3)[C@@H](O)[C@H]2O)c(=O)[nH]1	-0.25%
COCCNC(=S)N(CCc1c(C)[nH]c2ccc(C)cc12)Cc1cccnc1	-1.51%
COC(=O)N/N=C/c1ccc(-c2ccc(Cl)c(Cl)c2)o1	3.75%
CSc1ccc(Oc2cccc3c2S(=O)(=O)N([C@H](C)c2ccccc2)C[C@@H](COCc2ccccc2)O3)cc1C	0.09%
O=C1C=C(c2cccc(Cl)c2O)C[C@@H](c2ccc(F)cc2)C1	-0.68%
CCOc1cc(/C=N/NC(=O)c2c(C)nc3ccc(Cl)cn23)ccc1O	6.4% (active)
COc1ccccc1C1=CC(=O)C[C@H](c2ccc(F)cc2)C1	1.16%
CCN1CCCC1CNC(=O)c1cc2cc(OC)c(OC)cc2[nH]1 (stereo not given)	2.2%
O=C(/C=C/Sc1ncn[nH]1)c1ccc(Cl)cc1	5.19% (active)
CN[C@H]1C[C@H]2c3[nH]c4c(-c5ccccc5)cccc4c3CCN2C(=O)[C@H]1[C@H](C)O	0.9%
COc1ccc(/C=C2/CCCc3ccccc3C2=O)cc1	0.69%
CC(C)(C)OC(=O)N/N=C/c1ccc(C(=O)O)cc1	1.73%
COc1ccccc1-c1cnn2c(N3CCOCC3)cc(C)nc12	1.96%
O=C(Nc1ccc(C(=O)O)cc1)/C(=C/c1ccc([N+](=O)[O-])cc1)NC(=O)c1ccccc1	5.97% (active)
O=C(O)c1ccc(NN=CC2=C(N3CCOCC3)/C(=C/c3ccccc3)CC2)cc1	2.43%
COC(=O)[C@]12C[C@H](CC(=O)NCCCCc3ccccc3)C(=O)N(Cc3ccc4c(c3)OCO4)C1=C[C@H](C(C)(C)C)O[C@@H]2C	1.75%
